# Results: PMC7862700, “An all-to-all approach to the identification of sequence-specific readers for epigenetic DNA modifications on cytosine”
# How the values were obtained:
# Assay in all cases: DAPPL (digital affinity profiling via proximity ligation, sequencing); 10 mM Tris-HCl pH 7.5, 50 mM NaCl, 1 mM DTT, 4% glycerol, room temperature, 30 min; GST-TFs on glutathione beads, 16-mer random dsDNA library, 0.1% formaldehyde crosslink after washing; high values mean tight binding
# Settings in all cases: protein: recombinant; tags: N-terminal GST; dsDNA, one strand shown
# [1] = molecular target: ELF4 (Homo sapiens, UniProt Q99607 1-663)
# How it was run: (§1)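 In yeast, human transcription factors were expressed with a GST fusion, then pulled down on glutathione beads and given DNA barcodes. Pooled with a tag-only sample, they were exposed to 200 nmole of a 16-mer random double-stranded DNA library (Tris/NaCl/DTT/glycerol buffer, room temperature, 30 min), washed, crosslinked with 0.1% formaldehyde, proximity-ligated using BsaI/T4 ligase for 1 h at 37 °C, PCR-amplified and read on an Illumina NextSeq500. Each hexamer's frequency of reads for a factor, divided by the matching frequency for the tag-only sample, gives the binding signal.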
# [2] = molecular target: T1, ELK4 (Homo sapiens, UniProt P28324-2 1-405)
# T1 sequence: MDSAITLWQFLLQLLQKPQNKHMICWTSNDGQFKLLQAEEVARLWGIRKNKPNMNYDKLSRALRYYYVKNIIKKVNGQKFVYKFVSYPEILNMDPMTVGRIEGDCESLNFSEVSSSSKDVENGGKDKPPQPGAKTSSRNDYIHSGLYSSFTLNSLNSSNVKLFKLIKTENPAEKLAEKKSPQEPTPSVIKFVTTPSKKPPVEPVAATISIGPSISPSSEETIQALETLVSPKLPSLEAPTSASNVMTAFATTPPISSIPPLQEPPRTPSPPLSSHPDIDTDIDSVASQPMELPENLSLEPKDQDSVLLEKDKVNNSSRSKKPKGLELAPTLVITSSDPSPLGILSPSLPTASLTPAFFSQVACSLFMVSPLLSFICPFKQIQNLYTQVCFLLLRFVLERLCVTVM
# How it was run: as §1
# [3] = molecular target: T2, ETV2 (Homo sapiens, UniProt O00321 1-342)
# T2 sequence: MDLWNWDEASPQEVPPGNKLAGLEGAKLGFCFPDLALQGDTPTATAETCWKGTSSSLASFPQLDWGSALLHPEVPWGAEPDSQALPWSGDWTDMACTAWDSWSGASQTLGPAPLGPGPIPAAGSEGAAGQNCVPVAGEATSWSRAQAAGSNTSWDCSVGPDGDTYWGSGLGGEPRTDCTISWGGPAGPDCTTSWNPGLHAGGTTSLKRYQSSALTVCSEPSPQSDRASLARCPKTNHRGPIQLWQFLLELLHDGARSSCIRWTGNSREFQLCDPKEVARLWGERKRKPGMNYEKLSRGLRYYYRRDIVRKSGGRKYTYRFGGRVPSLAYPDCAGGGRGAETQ
# How it was run: as §1
# [4] = molecular target: T3, ELF3 (Homo sapiens, UniProt P78545 1-371)
# T3 sequence: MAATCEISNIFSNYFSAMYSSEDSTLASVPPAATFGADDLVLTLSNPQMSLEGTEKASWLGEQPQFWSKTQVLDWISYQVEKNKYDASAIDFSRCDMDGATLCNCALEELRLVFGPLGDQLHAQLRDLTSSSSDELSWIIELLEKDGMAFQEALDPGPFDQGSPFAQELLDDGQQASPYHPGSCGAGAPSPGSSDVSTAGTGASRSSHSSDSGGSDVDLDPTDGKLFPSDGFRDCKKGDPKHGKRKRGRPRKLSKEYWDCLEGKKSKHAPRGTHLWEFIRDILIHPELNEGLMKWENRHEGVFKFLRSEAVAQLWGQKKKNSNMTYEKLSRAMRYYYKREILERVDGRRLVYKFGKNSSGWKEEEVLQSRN
# How it was run: as §1
# [5] = molecular target: T4, ERF (Homo sapiens, UniProt P50548 1-548)
# T4 sequence: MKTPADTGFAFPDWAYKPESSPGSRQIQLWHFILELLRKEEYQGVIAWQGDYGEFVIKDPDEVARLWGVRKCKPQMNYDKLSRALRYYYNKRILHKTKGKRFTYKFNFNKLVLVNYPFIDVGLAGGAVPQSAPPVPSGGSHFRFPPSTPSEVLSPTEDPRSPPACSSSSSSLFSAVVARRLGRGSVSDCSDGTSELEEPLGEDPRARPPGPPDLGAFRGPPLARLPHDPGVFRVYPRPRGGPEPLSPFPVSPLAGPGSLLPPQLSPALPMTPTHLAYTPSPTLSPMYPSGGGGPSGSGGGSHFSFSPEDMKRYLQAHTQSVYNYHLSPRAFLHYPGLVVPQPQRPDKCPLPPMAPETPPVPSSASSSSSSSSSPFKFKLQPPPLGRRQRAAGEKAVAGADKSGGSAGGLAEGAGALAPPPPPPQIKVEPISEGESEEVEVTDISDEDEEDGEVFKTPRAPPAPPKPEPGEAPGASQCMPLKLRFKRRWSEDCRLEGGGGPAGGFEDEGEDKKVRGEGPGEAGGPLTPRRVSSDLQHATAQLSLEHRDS
# How it was run: as §1
# [6] = molecular target: T5, ETV3L (Homo sapiens, UniProt Q6ZN32 1-361)
# T5 sequence: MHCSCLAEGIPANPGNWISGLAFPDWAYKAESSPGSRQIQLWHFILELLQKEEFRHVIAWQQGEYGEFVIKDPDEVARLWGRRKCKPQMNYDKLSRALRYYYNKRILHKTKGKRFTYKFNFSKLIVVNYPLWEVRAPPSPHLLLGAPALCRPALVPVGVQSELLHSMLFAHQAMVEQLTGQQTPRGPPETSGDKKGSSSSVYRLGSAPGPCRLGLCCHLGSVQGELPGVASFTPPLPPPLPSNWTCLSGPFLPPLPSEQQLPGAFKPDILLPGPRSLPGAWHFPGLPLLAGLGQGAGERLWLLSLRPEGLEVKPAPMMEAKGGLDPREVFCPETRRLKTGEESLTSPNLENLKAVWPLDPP
# How it was run: as §1
# [7] = molecular target: T6, ETS2 (Homo sapiens, UniProt P15036 1-469)
# T6 sequence: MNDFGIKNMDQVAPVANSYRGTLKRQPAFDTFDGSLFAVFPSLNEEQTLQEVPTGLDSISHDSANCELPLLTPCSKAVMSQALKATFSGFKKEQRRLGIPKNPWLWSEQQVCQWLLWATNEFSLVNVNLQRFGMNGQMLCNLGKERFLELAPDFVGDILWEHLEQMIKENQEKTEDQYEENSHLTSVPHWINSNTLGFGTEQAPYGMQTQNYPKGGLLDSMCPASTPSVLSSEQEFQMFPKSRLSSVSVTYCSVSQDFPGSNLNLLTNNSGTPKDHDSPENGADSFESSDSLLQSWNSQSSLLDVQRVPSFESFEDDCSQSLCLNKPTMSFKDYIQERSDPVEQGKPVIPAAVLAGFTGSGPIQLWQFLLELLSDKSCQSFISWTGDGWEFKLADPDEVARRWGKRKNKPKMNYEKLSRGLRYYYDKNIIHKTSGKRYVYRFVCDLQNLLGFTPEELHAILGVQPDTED
# How it was run: as §1
# [8] = molecular target: T7, ETV7 (Homo sapiens, UniProt Q9Y603 1-341)
# T7 sequence: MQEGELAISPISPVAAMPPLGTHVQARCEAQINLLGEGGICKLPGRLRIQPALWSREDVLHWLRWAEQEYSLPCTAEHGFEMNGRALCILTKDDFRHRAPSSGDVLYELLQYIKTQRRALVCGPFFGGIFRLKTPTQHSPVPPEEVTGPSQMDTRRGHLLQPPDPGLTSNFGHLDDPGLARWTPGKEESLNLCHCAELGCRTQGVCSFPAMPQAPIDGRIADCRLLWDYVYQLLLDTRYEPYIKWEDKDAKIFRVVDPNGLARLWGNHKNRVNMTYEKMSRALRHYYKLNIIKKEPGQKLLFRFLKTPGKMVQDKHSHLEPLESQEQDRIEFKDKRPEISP
# How it was run: as §1
# [9] = molecular target: T8, ETV3 (Homo sapiens, UniProt P41162-2 1-143)
# T8 sequence: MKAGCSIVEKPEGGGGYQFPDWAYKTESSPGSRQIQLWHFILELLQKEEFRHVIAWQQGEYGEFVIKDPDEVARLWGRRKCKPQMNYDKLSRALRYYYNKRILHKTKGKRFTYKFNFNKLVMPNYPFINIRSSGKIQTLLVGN
# How it was run: as §1
# [10] = molecular target: ETV6 (Homo sapiens, UniProt P41212 1-452)
# How it was run: as §1
# ETV6, sequence (P41212 whole entry): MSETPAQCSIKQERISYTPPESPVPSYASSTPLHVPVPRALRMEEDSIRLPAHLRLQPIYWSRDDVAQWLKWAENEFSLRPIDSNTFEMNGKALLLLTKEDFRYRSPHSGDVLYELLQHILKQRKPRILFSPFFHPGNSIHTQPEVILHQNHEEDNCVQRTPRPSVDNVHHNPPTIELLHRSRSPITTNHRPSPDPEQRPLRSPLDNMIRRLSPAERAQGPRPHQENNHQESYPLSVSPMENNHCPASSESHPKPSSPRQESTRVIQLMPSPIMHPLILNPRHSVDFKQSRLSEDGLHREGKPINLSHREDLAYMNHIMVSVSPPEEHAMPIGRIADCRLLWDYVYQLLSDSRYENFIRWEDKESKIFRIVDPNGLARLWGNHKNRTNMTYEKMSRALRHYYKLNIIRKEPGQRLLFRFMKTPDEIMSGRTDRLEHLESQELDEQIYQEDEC
# ELF4, sequence (Q99607 whole entry, the tested form may be a part): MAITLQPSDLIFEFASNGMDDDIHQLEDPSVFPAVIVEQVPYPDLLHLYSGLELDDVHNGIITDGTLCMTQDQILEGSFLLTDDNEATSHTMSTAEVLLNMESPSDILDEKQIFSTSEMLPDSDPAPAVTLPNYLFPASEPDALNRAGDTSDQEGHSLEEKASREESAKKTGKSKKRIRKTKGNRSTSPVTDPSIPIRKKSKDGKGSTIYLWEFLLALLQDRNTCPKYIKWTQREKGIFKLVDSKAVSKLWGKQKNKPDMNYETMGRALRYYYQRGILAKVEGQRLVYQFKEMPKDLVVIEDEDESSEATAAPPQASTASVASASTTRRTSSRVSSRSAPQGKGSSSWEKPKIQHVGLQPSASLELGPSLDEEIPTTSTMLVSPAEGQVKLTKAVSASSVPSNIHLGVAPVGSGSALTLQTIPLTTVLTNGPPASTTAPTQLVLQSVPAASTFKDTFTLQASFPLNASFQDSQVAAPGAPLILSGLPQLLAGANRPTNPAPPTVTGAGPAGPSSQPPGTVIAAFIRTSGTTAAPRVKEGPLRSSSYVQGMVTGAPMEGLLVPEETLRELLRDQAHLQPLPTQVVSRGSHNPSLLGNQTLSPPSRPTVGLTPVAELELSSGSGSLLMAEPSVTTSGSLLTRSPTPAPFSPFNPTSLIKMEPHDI
sequence,measurement,setting,value
TGGCCA,binding signal,[1],"1.13 fold enrichment (6-mer frequency, TF over GST control)"
same,binding signal,[2],"1.08 fold enrichment (6-mer frequency, TF over GST control)"
same,binding signal,[3],"1.02 fold enrichment (6-mer frequency, TF over GST control)"
same,binding signal,[4],"1.04 fold enrichment (6-mer frequency, TF over GST control)"
same,binding signal,[5],"1.06 fold enrichment (6-mer frequency, TF over GST control)"
same,binding signal,[6],"1.04 fold enrichment (6-mer frequency, TF over GST control)"
same,binding signal,[7],"1.07 fold enrichment (6-mer frequency, TF over GST control)"
same,binding signal,[8],"1.09 fold enrichment (6-mer frequency, TF over GST control)"
same,binding signal,[9],"1 fold enrichment (6-mer frequency, TF over GST control)"
same,binding signal,[10],"1.09 fold enrichment (6-mer frequency, TF over GST control)"
